# Assay outcomes as filed in PubChem.
# FMDV RLuc: FMDV antiviral activity by Renilla signal | FMDV replicon cells, Renilla luciferase signal | Potency, µM (highest dose often 57.5 µM), for inactives: top-dose activity change, negative = inhibition, usual class: inhibitors | 120,000 compounds, 0.32% hits; also: nearly all actives have a fitted effect of over 55% in size
# FMDV FLuc: FMDV antiviral activity by firefly signal; FMDV antiviral cell assay, firefly luciferase signal; Potency, µM (titrated, usually from 57.5 µM), for inactives: top-dose activity change, negative = inhibition, hits mostly inhibitors; 120,000 compounds, 0.23% hits; AID 1745856; also: nearly all actives have a fitted effect of over 60% in size
# * hit, by the source's call; i = inactive; ? = inconclusive; [ ] = remark or other dose. In the library only some 0.51% were active in any assay of this set; here they are far more common. Calls follow the shape of the full dose curve. % is scaled to controls: 0 for no effect and ±100 for the full control effect; potency is read from the fitted curve at half-maximal effect.
SMILES,FMDV RLuc,FMDV FLuc
CCCCN(CC)C(=O)C1CCCN(c2ncnc3onc(C)c23)C1 (stereo not drawn),?,-27.6%
COc1ccc(CNCCc2ccc(F)cc2)cc1,3.5%[1.06 µM],0.0%
CC(C)Oc1cccc(Cn2cnc3c2c(=O)n(C)c(=O)n3C)c1,3.55µM*,3.55µM*
O=C(NCCc1nnc2n1CCCCC2)Nc1ccccc1,-2.4%,2.8%
N#C/C(=C/c1ccc2ncccc2c1)c1nc2ccccc2[nH]1,0.6%,46.1%
Cc1nc2nncn2c(NCc2ccc(Cl)cc2)c1C,1.41µM*,?
O=C(O)c1cccc(NC(=S)N/N=C/c2ccc([N+](=O)[O-])cc2)c1,7.0%,2µM*
COc1cc(-c2noc(-c3ccc(Br)cc3)n2)cc(OC)c1OC,-0.7%,7.2%
Cc1cccc(NC(=O)c2nc(S(C)(=O)=O)ncc2Cl)c1,35.5µM*,?
O=C(Nc1ccc2c(c1)OCCCO2)c1ccc(SCc2cscn2)cc1,?,-10.1%
CCNc1nc(-c2ccc(S(=O)(=O)N3CCCCCC3)cc2)cs1,-12.7%,-9.3%
N#Cc1ccc(NCCNC(=O)Nc2ccccc2)nc1,-41.0%,0.0%
Cc1cccc(-c2noc(-c3ccc(N4CCCC4)c([N+](=O)[O-])c3)n2)c1,6.8%,8.91µM*
Cc1cccc(-n2nnnc2Sc2nnnn2-c2ccccc2)c1C,?,-26.8%
COCC(C)n1c(C)cc(C(=O)CSc2nc3nc(C)cc(C)n3n2)c1C (stereo not drawn),-13.3%,0.9%
O=C1CC(c2ccccc2O)Cc2nc(N3CCN(c4cccc(C(F)(F)F)c4)CC3)ncc21 (stereo not drawn),3.98µM*,8.91µM*
CCCC(NC(=O)c1ccnc(Cl)c1)c1ccccc1 (stereo not drawn),26.3%,3.6%
CCN1CCN(CCOc2ccc3c(=O)c(-c4ccc(Cl)cc4)coc3c2)CC1,17.8µM*,-8.8%
O=[N+]([O-])c1ccc(N/N=C/c2c[nH]c3ccccc23)c(S(=O)(=O)Nc2ccccc2Cl)c1,68.2%,-18.1%
COC(=O)c1ccc(Oc2c(C)oc3cc(OCc4ccc(F)cc4)ccc3c2=O)cc1,-4.0%,4.4%
CC(C)COc1ccccc1C1CC(=O)Nc2cc3c(cc21)OCO3 (stereo not drawn),12.6µM*,?
CCCN(CCC)S(=O)(=O)NCc1ccnc(N2CCN(c3ccc(F)cc3)CC2)c1,-13.1%,-29.2%
Cn1nc(C(C)(C)C)cc1NC(=O)C(C)(C)Oc1ccc(Cl)cc1,-14.2%,-8.7%
CCOc1ccc(-c2nc(CSCC(=O)N3CCN(c4ccc(F)cc4)CC3)c(C)o2)cc1,-4.7%,-0.6%
COc1ccc(-c2cc(C(F)(F)F)nc(NCc3ccccc3)n2)cc1,3.98µM*,?
SMILES,FMDV RLuc,FMDV FLuc
CCOc1ccc(CCNc2ncnc3onc(C)c23)cc1OCC,2.51µM*,3.16µM*
CN(CC(=O)Nc1cc2[nH]c(=O)[nH]c2cc1Br)Cc1ccccc1N1CCCCC1,-19.6%,-16.7%
Cc1sc(NC2CC2)nc1-c1ccc(NS(C)(=O)=O)cc1,-10.0%,4.2%
C=CCNc1nc2c(c(=O)n(C)c(=O)n2C)n1CC,-8.3%,-7.1%
CCCCNC(=O)c1cc2n(n1)CCCN(Cc1ccc(C)cc1)C2=O,34.4%,2.7%
COc1cc(CN(C(=O)COc2ccc(C)cc2)c2ccccn2)cc(OC)c1OC,33.5%,39.6%
CC(=O)/C=C(/NCc1ccccc1)C(F)(F)F,-3.7%,5.8%
CC(=O)N1c2ccccc2C(=O)C1N1CCN(c2cccc(C(F)(F)F)c2)CC1 (stereo not drawn),-16.7%,-21.8%
COc1ccc(CNC(=O)CSc2nnc3c4cc(-c5ccc(F)cc5)nn4ccn23)cc1,-5.0%,84.6%
Cc1ccc2nc(C)c(C(=O)N3CCN(Cc4ccccc4C)CC3)cc2c1,15.8µM*,15.8µM*
C/C=C/C=C/C(=O)NCc1ccc(OC)cc1,1.9%,23.0%
CCCCOc1ccc(CNC(=O)c2cc3n(n2)CCCN(Cc2ccc(C)cc2)C3=O)cc1,-13.8%,14.1µM*
Cc1ccc(-n2nnnc2Sc2nnnn2-c2ccccc2)c(C)c1,25.1µM*,?
CCN1CCN(C(C(=O)O)c2c[nH]c3ccc(NC(=O)c4ccccc4)cc23)CC1 (stereo not drawn),-8.4%,14.2%
Nc1nccnc1C(=O)NCc1ccc(Oc2cccc(F)c2)nc1,8.91µM*,?
COc1ccc(OC)c(/C=N/NC(=O)CCC(=O)Nc2cccc(Cl)c2)c1,0.4%,-7.2%
COc1cc(OC)c(NC(=O)NCc2ccc3c(c2)CCN3C(=O)c2ccccc2)cc1Cl,22.4µM*,0.0%
Cc1cccc(NC(=O)/C(C#N)=C/c2cc(C(C)(C)C)c(O)c(C(C)(C)C)c2)c1C,6.31µM*,?
Cc1ccc(NC(=O)Cn2c(C)nc3c(sc4ccccc43)c2=O)cc1F,-12.2%,-5.7%
Cc1nc2sc(C#N)c(N)c2c(C)c1CC(=O)c1ccccc1,18.5%,21.5%
Cc1cccc(C)c1OCC(=O)Nc1ccc(C(=O)Nc2ccccc2C(=O)O)cc1,29.8%,61.3%
CCCSc1ncc(Cl)c(C(=O)N(Cc2ccc(Cl)cc2)Cc2ccco2)n1,0.4%,-0.8%
Cc1cc2oc(=O)cc(CN(C)CCOc3ccccc3F)c2cc1C,-1.1%,1.7%
CCOc1ccc(S(=O)(=O)Nc2nc3ccccc3nc2Nc2ccc(F)cc2)cc1,2.0%,3.3%
CCC1CCC(N(C(=O)Cc2nc(-c3cccs3)oc2C)C2CC2)CC1 (stereo not drawn),-20.2%,35.5µM*
SMILES,FMDV RLuc,FMDV FLuc
Cc1ccccc1CN1CCC(C(=O)O)CC1,5.5%,6.2%
O=C(Nc1ccccc1-c1ccccc1)c1ccccc1Cl,106.6%,28.3%
Cc1ccccc1Cn1c(CCNC(=O)C(C)C)nc2ccccc21,12.7%,6.8%
COC(=O)c1ccc(CO/N=C/c2ccc(Cl)cc2Cl)cc1,8.8%,7.94µM*
O=S(=O)(Cc1cccc(F)c1)Cc1nc2ccccc2s1,84.9%,213.1%
O=c1[nH]c(-n2cccc2)c(-c2c(-c3cccc(Cl)c3)[nH]c3[nH]c(=O)[nH]c(=O)c23)c(=O)[nH]1,-6.3%,3.8%
CCCCCCNc1nc2c(c(=O)n(C)c(=O)n2C)n1CCC,20µM*,?
O=c1c2ccccc2nc(/C=C/c2cccc3ccccc23)n1-c1ccccc1Cl,25.1µM*,?
CC(=O)c1cc(C(C)(C)C)c(O)c(C(C)(C)C)c1,2.1%,-2.5%
CC1=C2C(=O)CC(c3cccc(Cl)c3)CC2=Nc2ccccc2N1 (stereo not drawn),17.8µM*,?
CCCc1cc(C(=O)O)sc1C,-5.3%,-3.4%
COC(=O)c1cn(CC(=O)N2CCC2)c2ccccc12,-8.6%,-2.0%
Cc1nc(C)c(-c2ccc(SCC(=O)Nc3ccc(Br)cc3)nn2)s1,2.82µM*,?
N#Cc1ccccc1CSCCNC(=O)NCc1ccc(CN2CCCC2)cc1,2.1%,9.5%
Nc1nc(COC(=O)c2c(Cl)cccc2Cl)nc2ccccc12,102.7%,100.4%
CC(C)(C)CC(=O)N1CCC(C(=O)NCc2cccnc2)CC1,10.6%,0.0%
O=C(/C=C/c1cccnc1)NCCc1cccc2ccccc12,6.8%,87.3%
O=C(CN1C(=O)c2ccccc2S1(=O)=O)c1ccc(F)cc1,13.0%,11.2µM*
Cc1c(CC(=O)Nc2nc3ccccc3[nH]2)c(=O)oc2c(C)c(O)ccc12,i,i
COc1cccc(NC(=O)CN(C)S(=O)(=O)c2ccc3nc(C)sc3c2)c1,-8.3%,15.5%
